Assay [1] addresses Voltage-gated inwardly rectifying potassium channel KCNH2 (Homo sapiens) (UniProt Q12809). As to the kind of experiment: qHTS Assay for Small Molecule Inhibitors of the Human hERG Channel Activity (AID 588834).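 Also: lower thallium flux fluorescence means stronger hERG block; nearly all actives have a fitted effect of over 50% in size.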 Also: potency is read from the fitted curve at half-maximal effect. In outline:
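Step 1: BacMam hERG transduction of U2OS, 4 hrs RT. Step 2: overnight 37 °C, plate 2000 cells/well, 4 hr. Step 3: FluxOR load, compound 10 min, stimulate, read fluorescence.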

The target in assay [2] is Glutaminase kidney isoform, mitochondrial (Homo sapiens) (UniProt O94925). As to the kind of experiment: qHTS for Inhibitors of Glutaminase (GLS): LOPAC Validation (AID 624146). Also: nearly all actives have a fitted effect of over 60% in size. Also: potency is read from the fitted curve at half-maximal effect. In outline: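 Two-point fluorescence kinetic (t0, 30 min RT) for hKGA; glutamate detected via glutamate oxidase–HRP–Amplex Red. Substrate: 1 mM L-glutamine solution; buffer 45 mM KH2PO4, pH 8.2.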

Assay [3] is described as follows: qHTS of Trypanosoma Brucei Inhibitors: LOPAC Validation (AID 624147). Summed up: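 Assay buffer: 50 mM TEA pH 7.2, 100 mM KCl, 10 mM MgCl2, 0.05% BSA, 0.01% Tween-20. Pyruvate kinase from T. brucei plus substrate met compound, then ADP (130 uM final). Luminescence was read post 45 min RT.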
Assay [4] concerns the target Glucagon-like peptide 1 receptor (Homo sapiens) (UniProt P43220). In words: qHTS of GLP-1 Receptor Agonists: LOPAC Validation (AID 624148).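 Also: luminescence from a luciferase reporter switched on by cAMP; higher luminescence signal means agonism.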 Summed up: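 Agonism scored as increased luciferase luminescence driven by cAMP in HEK293 clones carrying GLP-1R. Cells settled 12 hours, received compound for 4-6 hr at 37 deg C, 5% CO2, and were read after 12 min detection reagent at RT.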

Assay [5] is described as follows: qHTS of Nrf2 Activators: LOPAC Validation (AID 624149). Also: potency is read from the fitted curve at half-maximal effect. Summed up: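 Luciferase signal from ARE activation, read with Steady-Glo after 30 min at room temperature. Compounds were pin-transferred onto AREc32_Fluc cells (1000/well, OPTI-MEM/5% FBS, seeded overnight) and left 24 hr at 37 deg C.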
Assay [6] is described as follows: HTS Assay for Allosteric Antagonists of the Human D2 Dopamine Receptor: Hit Validation in HTRF (AID 624455). Also: potency is read from the fitted curve at half-maximal effect.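 Also: stable D1 dopamine receptor cell line scored for blocking the D1 response.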 In outline: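 Inhibition of the D1-mediated response was measured by HTRF. Cells used were a line stably expressing the D1 dopamine receptor.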

Our source for the Potency values is PubChem BioAssay (NCATS).

Unmarked numbers belong to inactive results. Inconclusive results are not listed. Active and inactive are the calls of the source. Calls follow the shape of the dose curve; as a rule, active = well fitted curve in the direction sought with a large enough effect; inconclusive = small, poorly fitted or top-dose-only effect, or another doubt; inactive = no such curve, though single readings can be large; an effect the other way counts as inactive or inconclusive.

Voltage-gated inwardly rectifying potassium channel KCNH2 (Homo sapiens), sequence (Q12809 whole entry, looked up): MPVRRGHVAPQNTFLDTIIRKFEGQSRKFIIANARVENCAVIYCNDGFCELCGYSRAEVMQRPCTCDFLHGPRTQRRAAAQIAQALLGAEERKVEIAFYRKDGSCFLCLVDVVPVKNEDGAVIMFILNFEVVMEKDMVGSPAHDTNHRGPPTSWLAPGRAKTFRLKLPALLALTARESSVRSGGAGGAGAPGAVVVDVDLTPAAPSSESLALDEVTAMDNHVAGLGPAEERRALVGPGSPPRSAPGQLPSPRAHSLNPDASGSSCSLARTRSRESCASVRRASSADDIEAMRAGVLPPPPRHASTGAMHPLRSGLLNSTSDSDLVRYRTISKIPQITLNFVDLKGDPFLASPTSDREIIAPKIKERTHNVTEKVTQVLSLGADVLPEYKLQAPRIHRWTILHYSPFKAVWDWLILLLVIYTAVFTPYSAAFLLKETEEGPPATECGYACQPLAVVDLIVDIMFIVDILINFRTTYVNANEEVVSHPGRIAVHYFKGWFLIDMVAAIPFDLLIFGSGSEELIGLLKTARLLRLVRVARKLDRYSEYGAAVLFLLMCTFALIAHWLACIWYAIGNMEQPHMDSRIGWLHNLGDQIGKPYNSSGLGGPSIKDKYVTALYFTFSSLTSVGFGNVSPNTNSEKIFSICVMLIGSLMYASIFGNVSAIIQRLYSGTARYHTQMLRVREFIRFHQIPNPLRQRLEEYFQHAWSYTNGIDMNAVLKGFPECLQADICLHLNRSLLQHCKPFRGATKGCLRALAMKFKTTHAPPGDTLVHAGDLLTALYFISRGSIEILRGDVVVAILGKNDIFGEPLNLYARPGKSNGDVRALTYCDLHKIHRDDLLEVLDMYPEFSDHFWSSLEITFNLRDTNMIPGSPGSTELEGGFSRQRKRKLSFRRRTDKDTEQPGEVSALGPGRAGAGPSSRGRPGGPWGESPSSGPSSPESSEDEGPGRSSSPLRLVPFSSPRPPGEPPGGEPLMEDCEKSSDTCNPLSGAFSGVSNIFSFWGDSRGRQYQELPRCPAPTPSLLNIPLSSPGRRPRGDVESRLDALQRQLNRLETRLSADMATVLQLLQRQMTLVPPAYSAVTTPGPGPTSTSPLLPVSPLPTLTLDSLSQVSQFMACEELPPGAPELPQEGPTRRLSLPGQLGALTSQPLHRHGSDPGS
Glucagon-like peptide 1 receptor (Homo sapiens), sequence (P43220 whole entry, looked up): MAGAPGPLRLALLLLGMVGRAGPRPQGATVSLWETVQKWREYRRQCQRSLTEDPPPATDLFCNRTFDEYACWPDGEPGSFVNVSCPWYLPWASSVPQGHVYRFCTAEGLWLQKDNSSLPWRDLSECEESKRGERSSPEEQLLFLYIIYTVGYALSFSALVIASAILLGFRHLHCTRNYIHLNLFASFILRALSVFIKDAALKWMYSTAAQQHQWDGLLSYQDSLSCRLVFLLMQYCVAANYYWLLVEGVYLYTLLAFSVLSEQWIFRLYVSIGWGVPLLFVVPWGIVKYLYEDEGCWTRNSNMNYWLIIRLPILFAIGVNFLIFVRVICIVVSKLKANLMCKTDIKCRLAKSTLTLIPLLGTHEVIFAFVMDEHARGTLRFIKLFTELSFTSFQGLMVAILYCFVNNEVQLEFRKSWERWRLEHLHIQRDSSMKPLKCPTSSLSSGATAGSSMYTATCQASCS
Glutaminase kidney isoform, mitochondrial (Homo sapiens), sequence (O94925 whole entry, looked up, canonical isoform): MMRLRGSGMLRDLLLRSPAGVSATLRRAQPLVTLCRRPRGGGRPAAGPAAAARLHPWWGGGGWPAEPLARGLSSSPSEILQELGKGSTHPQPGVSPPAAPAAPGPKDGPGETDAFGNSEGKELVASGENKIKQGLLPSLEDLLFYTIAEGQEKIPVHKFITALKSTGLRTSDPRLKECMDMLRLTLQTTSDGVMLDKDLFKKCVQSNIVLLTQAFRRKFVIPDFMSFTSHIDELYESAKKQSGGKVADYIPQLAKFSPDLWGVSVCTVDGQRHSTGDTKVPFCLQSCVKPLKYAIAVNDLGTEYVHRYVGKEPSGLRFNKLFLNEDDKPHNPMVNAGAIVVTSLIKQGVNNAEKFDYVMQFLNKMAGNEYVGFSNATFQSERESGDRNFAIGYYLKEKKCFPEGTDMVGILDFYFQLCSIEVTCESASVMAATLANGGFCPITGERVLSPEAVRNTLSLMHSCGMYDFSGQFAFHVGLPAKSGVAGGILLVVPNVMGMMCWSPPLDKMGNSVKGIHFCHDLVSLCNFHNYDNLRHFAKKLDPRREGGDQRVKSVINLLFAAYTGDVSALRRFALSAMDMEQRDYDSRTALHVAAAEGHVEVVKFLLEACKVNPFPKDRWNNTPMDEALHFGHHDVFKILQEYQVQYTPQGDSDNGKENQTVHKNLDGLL

Turning to `O=C(c1ccc2c(c1)OCCO2)N1CCCCC1`, the Potency result in assay [1], in assay [2], in assay [3], in assay [4], in assay [5] and in assay [6] was “inactive” each time.

In the case of `NC(=Nc1ccccc1)NC(=O)c1nc(Cl)c(N)nc1N`, in assay [1], the Potency was 14.1 µM (active). Also, the Potency result in assay [2], in assay [3], in assay [4], in assay [5] and in assay [6] was “inactive” each time.

For the molecule `CC(=O)NNC(=O)N1Cc2ccccc2Oc2ccc(Cl)cc21`, the Potency result in assay [1], in assay [2], in assay [3], in assay [4] and in assay [5] was “inactive” throughout.

Regarding `O=C(O)C1=CC(=C(c2ccc(O)c(C(=O)O)c2)c2ccc(O)c(C(=O)O)c2)C=CC1=O`, the Potency result in assay [1], in assay [2], in assay [3], in assay [4], in assay [5] and in assay [6] was “inactive” throughout.

In the case of `N[C@H]1CONC1=O`, the Potency result in assay [1], in assay [2], in assay [3], in assay [4] and in assay [5] was “inactive” throughout.

Turning to `Nc1ncnc2c1ncn2C1CCCC1`, the Potency entry in assay [1], in assay [2], in assay [3], in assay [4], in assay [5] and in assay [6] was “inactive” each time.

Turning to `N[C@@H](Cc1ccc(O)c(I)c1)C(=O)O`, the Potency entry in assay [1], in assay [2], in assay [3], in assay [4], in assay [5] and in assay [6] was “inactive” in each case.

Regarding `COc1ccccc1N1CCN(CCN(C(=O)c2ccc(F)cc2)c2ccccn2)CC1`, the Potency in assay [1] was 11.2 µM (active). Moreover, the Potency result in assay [2], in assay [3], in assay [4], in assay [5] and in assay [6] was “inactive” throughout.

As for `COc1cc(C(O)C(=O)O)ccc1O` (stereo not drawn), the Potency entry in assay [1], in assay [3], in assay [4], in assay [5] and in assay [6] was “inactive” throughout. For the same molecule, the Potency in assay [2] was 2.82 µM (active).

With `CSC(N)=NCCC[C@H](N)C(=O)O`, the Potency result in assay [1], in assay [2], in assay [3], in assay [4], in assay [5] and in assay [6] was “inactive” throughout.

With `OC[C@H]1O[C@@H](n2cnc3cncnc32)[C@H](O)[C@@H]1O`, the Potency result in assay [1], in assay [2], in assay [3], in assay [4], in assay [5] and in assay [6] was “inactive” each time.

Take `COC(=O)C(N)Cc1ccc(Cl)cc1` (stereo not drawn): the Potency entry in assay [1], in assay [2], in assay [3], in assay [4], in assay [5] and in assay [6] was “inactive” in each case.

Take `COc1cc(C(O)CO)ccc1O` (stereo not drawn): the Potency result in assay [1], in assay [3], in assay [4], in assay [5] and in assay [6] was “inactive” in each case. Besides, the Potency in assay [2] was 4.47 µM (active).

Take `O=C1OC(=O)C2C3CCC(O3)C12` (stereo not drawn): the Potency entry in assay [1], in assay [2], in assay [3], in assay [4], in assay [5] and in assay [6] was “inactive” throughout.

Turning to `O=c1ccn([C@@H]2O[C@H](COP(=O)(O)OP(=O)(O)O)[C@@H](O)[C@H]2O)c(=O)[nH]1`, the Potency entry in assay [1], in assay [2], in assay [3], in assay [4], in assay [5] and in assay [6] was “inactive” in each case.

Turning to `CC[N+](CC)(CC)CC(=O)Nc1c(C)cccc1C`, the Potency entry in assay [1], in assay [2], in assay [3], in assay [4], in assay [5] and in assay [6] was “inactive” throughout.

Consider `C#CCn1c(=O)c2c(ncn2C)n(C)c1=O`, for which the Potency entry in assay [1], in assay [2], in assay [3], in assay [4], in assay [5] and in assay [6] was “inactive” each time.

`CC#CCOC(=O)c1c(C)nc2sc3c(c2c1N)CCC(O)C3` (stereo not drawn): the Potency result in assay [1], in assay [2], in assay [3], in assay [4], in assay [5] and in assay [6] was “inactive” in each case.

For the molecule `Nc1nc2ccc(Cl)cc2c2nc(-c3ccco3)nn12`, the Potency entry in assay [1], in assay [2], in assay [3], in assay [4] and in assay [6] was “inactive” each time. The Potency in assay [5] was 1.46 µM (active).

Consider `O=C(O)/C=C/c1cnc[nH]1`, for which the Potency entry in assay [1], in assay [2], in assay [3], in assay [4], in assay [5] and in assay [6] was “inactive” each time.

Regarding `CC(N)(Cc1ccc(O)cc1)C(=O)O` (stereo not drawn), the Potency result in assay [1], in assay [2], in assay [3], in assay [4], in assay [5] and in assay [6] was “inactive” throughout.

With `CN[C@H](CC(=O)O)C(=O)O`, the Potency result in assay [1], in assay [2], in assay [3], in assay [4], in assay [5] and in assay [6] was “inactive” in each case.

As for `NC1(C(=O)O)CCCCC1`, the Potency entry in assay [1], in assay [2], in assay [3], in assay [4], in assay [5] and in assay [6] was “inactive” each time.

On to `Fc1ccc(CN(C2=NCCN2)c2c(Cl)cccc2Cl)cc1`, for which, in assay [1], the Potency is 10 µM (active). Also, the Potency result in assay [2], in assay [3], in assay [4], in assay [5] and in assay [6] was “inactive” each time.

Consider `Cc1cccc(C(=O)NCN2CCN(c3ccccc3C#N)CC2)c1`, for which the Potency entry in assay [1], in assay [2], in assay [3], in assay [4], in assay [5] and in assay [6] was “inactive” each time.

Take `Cc1nc(N=Nc2cc(S(=O)(=O)O)c3cc([N+](=O)[O-])cc(S(=O)(=O)O)c3c2)c(COP(=O)(O)O)c(C=O)c1O`: the Potency entry in assay [1], in assay [2], in assay [3], in assay [4], in assay [5] and in assay [6] was “inactive” each time.

Turning to `C=C1C(=O)O[C@@H]2[C@H]3O[C@]3(C)CCC=C(C)CC[C@@H]12`, the Potency entry in assay [1], in assay [2], in assay [3], in assay [4], in assay [5] and in assay [6] was “inactive” in each case.

As for `Nc1ccc(-c2nc3ccc(-c4nc5ccc(N)cc5[nH]4)cc3[nH]2)cc1`, the Potency result in assay [1], in assay [3], in assay [4], in assay [5] and in assay [6] was “inactive” each time. For the same molecule, the Potency in assay [2] was 5.01 µM (active).

Regarding `COc1ccc(C(=O)NCc2cccnc2)cc1C(=O)NCc1cccnc1`, the Potency entry in assay [1], in assay [2], in assay [3], in assay [4], in assay [5] and in assay [6] was “inactive” throughout.

On to `COc1cccc(OC)c1OCCNCC1CSc2ccccc2O1` (stereo not drawn), for which the Potency in assay [1] was 1.41 µM (active); in assay [6], 0.291 µM (active). Moreover, the Potency entry in assay [2], in assay [3], in assay [4] and in assay [5] was “inactive” in each case.
